# Results: publication PMC5540273 (PLoS ONE, 2017)
# How the values were obtained:
# Conditions in all cases: concentration: 1 μM, replicates: in singlicate; n = 1
# AAK1 = test system: AAK1
# ABL1-nonphosphorylated = test system: ABL1-nonphosphorylated
# ABL1-phosphorylated = test system: ABL1-phosphorylated
# ABL2 = test system: ABL2
# ACVR1B = test system: ACVR1B
# ACVR1 = test system: ACVR1
# ACVR2A = test system: ACVR2A
# ACVR2B = test system: ACVR2B
# ACVRL1 = test system: ACVRL1
# ADCK3 = test system: T1, ADCK3
# T1 construct: gene CABC1
# ADCK4 = test system: ADCK4
# AKT1 = test system: AKT1
# AKT2 = test system: AKT2
# AKT3 = test system: AKT3
# ALK = test system: ALK
# AMPK-alpha1 = test system: T2, AMPK-alpha1
# T2 construct: gene PRKAA1
# AMPK-alpha2 = test system: T3, AMPK-alpha2
# T3 construct: gene PRKAA2
# 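Further: KINOMEscan kinase panel screen.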
SMILES,%Inh (AAK1) [%],%Inh (ABL1-nonphosphorylated) [%],%Inh (ABL1-phosphorylated) [%],%Inh (ABL2) [%],%Inh (ACVR1B) [%],%Inh (ACVR1) [%],%Inh (ACVR2A) [%],%Inh (ACVR2B) [%],%Inh (ACVRL1) [%],%Inh (ADCK3) [%],%Inh (ADCK4) [%],%Inh (AKT1) [%],%Inh (AKT2) [%],%Inh (AKT3) [%],%Inh (ALK) [%],%Inh (AMPK-alpha1) [%],%Inh (AMPK-alpha2) [%]
Cn1cncc1-c1ccc2ncnc(Nc3ccc(OCc4ccccc4)cc3)c2c1 [GW320571],2,0,10,10,2,22,16,16,23,27,15,0,20,10,21,35,20
O=C(O)COc1ncnc2cc(-c3ccc4[nH]ncc4c3)sc12,52,33,7,0,31,1,4,0,6,0,0,0,22,17,0,13,18
Cn1ccc2ncnc(Oc3cccc(C(=O)Nc4ccccc4)c3)c21,22,0,0,0,1,100,0,1,0,6,17,0,0,10,0,0,0
CCn1c(-c2cccnc2O)nc2cnccc21 [SB-736715],0,43,0,4,0,0,0,0,0,0,88,2,0,0,0,0,0
COc1ccc2nc(-c3cccc(C)n3)nc(Nc3ccncc3)c2c1 [GSK204919],0,0,0,12,,0,0,0,0,25,3,0,5,0,24,0,16
Cc1c(O)cccc1Nc1ccnc2ccc(C(F)(F)F)cc12.Cl [GW466413],0,42,70,43,0,73,13,85,43,0,81,0,0,1,25,12,16
CS(=O)(=O)c1ccc(-c2c(-c3ncn[nH]3)sc(N3CCOCC3)c2C#N)cc1,18,30,13,7,14,0,0,0,8,3,0,1,15,0,9,22,8
Cc1csc(-c2nc(Nc3ccncc3)c3ccccc3n2)n1 [GW869640],31,31,15,7,94.7,0,3,4,7,14,0,0,3,15,43,12,11
Cc1cccc(-c2nc(Nc3cccc(C(N)=O)c3)c3ccccc3n2)n1 [GW876019],0,25,20,15,83,0,12,19,0,20,26,9,0,0,22,31,0
Cc1cccc(-c2nc(Nc3ccc4[nH]ncc4c3)c3ccccc3n2)n1 [GW857175],0,19,14,3,100,0,0,0,0,0,0,29,55,0,19,0,2
CN1C(=O)C(Nc2ccc(Cl)c(C(=O)O)c2)=C(c2ccc(Cl)cc2)C1=O [SB-404290],100,21,0,19,4,12,0,0,0,0,10,0,0,1,0,6,0
COC(=O)c1c(-c2ccccc2)c2cc(OC)ccc2c(=O)n1Cc1ccccc1,22,66,0,12,0,0,0,0,0,0,0,1,12,0,28,21,0
Cl.O=C(Nc1cccc(-c2nn3ncccc3c2-c2ccnc(Nc3cccnc3)n2)c1)c1c(F)cccc1F [GSK312879],0,0,0,21,0,0,0,0,2,27,2,0,19,10,24,0,12
COc1ccc(CNC(=O)NC2CCN(c3ccnc(Nc4cc(OC)c(OC)c(OC)c4)n3)C2)cc1 (centres unmarked) [GSK1379748],49,0,0,0,0,15,0,0,0,24,76,0,0,0,27,10,0
O=C(Nc1n[nH]c2nc(-c3nccs3)c(Br)cc12)C1CCCC1 [SB-742609],15,7,1,25,0,7,0,11,0,0,14,0,10,1,26,0,18
NC(=O)c1nnc2ccccc2c1N,35,25,6,65,0,0,22,24,0,81,1,7,0,0,24,25,6
Clc1cc(Cl)cc(Nc2ccnc(Nc3cc(Cl)cc(Cl)c3)n2)c1 [GSK175726],0,68,51,29,28,58,0,39,43,31,3,0,0,0,18,18,0
CC(=O)Nc1nc2cnc(Nc3cc(NC(=O)c4cccc(CCC#N)c4)ccc3C)nc2s1,6,94.8,29,29,0,0,0,0,15,4,0,17,33,0,0,8,7
COc1ccc(Nc2nccc(-c3cccc(NC(=O)c4cc5cc(F)ccc5[nH]4)c3)n2)cc1 [GSK1229782],47,85,78,53,0,9,13,19,0,8,61,0,18,31,29,34,18
CC(C)(C)c1ccc(C(=O)Nc2cn3cc(-c4cccnc4)ccc3n2)cc1,25,50,37,20,13,21,0,0,0,19,0,0,0,4,0,43,0
Cc1ccccc1-n1cnc2c(N)ncnc21 [SKF-97510],1,100,3,0,0,10,0,0,0,8,0,8,0,0,0,0,0
Cl.NC(=O)c1cccc(Nc2nccc(Nc3ccc(Oc4cccc(Cl)c4)c(Cl)c3)n2)c1 [GW659008],14,0,0,20,0,29,0,14,0,5,32,0,8,0,24,42,33
Fc1cccc(COc2nnc(-c3ccc4c(c3)CCO4)o2)c1,26,25,0,22,0,0,0,100,0,0,0,0,20,11,7,6,0
O=C(Nc1n[nH]c2nc(-c3nccs3)c(Br)cc12)C1CC1 [SB-742251],15,0,22,7,0,6,0,11,0,15,19,0,1,0,26,10,8
